# Test results taken from PubChem BioAssay.
# Records with an inconclusive call do not appear. Activity calls are given as the source filed them. Unless noted, how the calls were made is not given here.
# Columns and labels:
# [1] = target: Pantothenate synthetase (Mycobacterium tuberculosis (strain ATCC 25618 / H37Rv)) (UniProt P9WIL5); test: Recombinant Mtb pantothenate synthetase (PanC) inhibitors, coupled enzyme, confirmatory (AID 375); settings: coupled enzyme assay; at 10 µM, stronger effect = higher value;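 further: 0% = full reaction with vehicle and 100% = no enzyme background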
# [2] = SK-BR-3 cell growth inhibitors, pilot screen, 24 h, human (AID 572;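 active means viability at or below 10% of carrier control in both of two separate runs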;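 further: compound exposure lasted between 18 and 24 h rather than exactly 24 h; 100% = carrier-treated control wells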); settings: SK-BR-3 viability, CellTiter-Glo luminescence, at 10 µM, stronger effect = lower value
# [3] = HUVEC growth inhibition – cell-based, human, primary screen (AID 575;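 active means viability at or below 30% in both replicate assays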;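 further: 100% = median of untreated cell wells with 0.1% DMSO on each plate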); settings: HUVEC proliferation, CellTiter-Glo luminescence, 72 h; at 10 µM; stronger effect = lower value
# [4] = growth inhibitors of H69AR lung tumor, primary screen, human, duplicate replicates (AID 580;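 active means viability at or under a set limit in both replicates, limit being median viability minus 3 SD, cut at about 48% in these data, passing the limit was not always enough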;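 further: 100% = mean luminescence of untreated wells and 0% = no signal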); settings: H69AR lung tumor cells viability, ATP luminescence, 72 h; at 10 µM; stronger effect = lower value
# [5] = reversal of MRP1-mediated doxorubicin resistance, pilot screen, H69AR cells, doxorubicin co-treatment (AID 601;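 active means viability loss from added drug above about 55%, and viability with drug at most 40%, in both replicates, limit read from the data, passing the limit was not always enough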); settings: CellTiter-Glo, 72 h, at 10 µM; for differential viability (reversal): stronger effect = higher value
# [6] = 384-well plate pilot, post-Golgi transport modulator project, inhibition of yeast transport mutant growth (AID 636; in the data active means inhibition above about 31%); settings: absorbance 615 nm, about 18 h, stronger effect = higher value
# [7] = growth suppression of yeast trafficking mutant, preliminary HTS, modulators of trafficking downstream of Golgi apparatus project, 1536-format plate, OD 615 nm (AID 637; in the data active means inhibition above about 30%); settings: yeast transport mutant growth, absorbance 615 nm, 18 h; stronger effect = higher value
# [8] = OD615 S. cerevisiae growth inhibition, permissive medium, pilot counter-assay, permissive growth control for S. cerevisiae lifespan shortening project (AID 705;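 active means growth inhibition above 25% in both replicates, a cutoff set 3 SD above the mean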); settings: OD615, 24 h, at 10 µM, stronger effect = higher value
# [9] = Restrictive medium S. cerevisiae growth inhibition, OD615, pilot screen of yeast lifespan reduction project, restrictive growth control (AID 706;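 active means growth inhibition above a set limit, 3 SD over mean compound inhibition, in both replicates, cut at about 43% in these data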;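 further: modified DeaD lifespan yeast strain shifted to restrictive glucose medium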); settings: OD615, 48 h, at 10 µM, stronger effect = higher value
# [10] = viability gain of MRP-1-high H69AR cells under doxorubicin, pilot screen, MRP-1 activator project, CellTiter-Glo, duplicate (AID 807;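 active means viability increase at or above a cutoff of the median across tested compounds plus 3 SD, cut at about 8.5% in these data, passing the limit was not always enough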;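 further: compound pretreatment 18-22 h then 72 h combined with doxorubicin; 0% = doxorubicin alone and 100% = vehicle without doxorubicin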); settings: H69AR viability with doxorubicin, CellTiter-Glo luminescence; at 10 µM; stronger effect = higher value
# [11] = growth suppression of beta-catenin knockout HCT116, pilot screen, human colon tumor cells (AID 823;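 active means cell viability at or below a set limit in both duplicate runs, the limit being the all-compound median minus 4 SD, cut at about 23% in these data, passing the limit was not always enough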;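 further: 0% = wells killed by 20 µM Hyamine and 100% = untreated DMSO cell wells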); settings: CellTiter-Glo, 60 h, at 10 µM, stronger effect = lower value
# [12] = growth suppression of PTEN-deleted HCT116, pilot screen, cell-based, HCT116 clonal line, CellTiter-Glo (AID 824;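 active means viability at or below 27.92% in each of two runs, the all-compound median minus 4 SD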;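 further: 0% = 20 µM Hyamine control and 100% = vehicle cell control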); settings: 60 h, at 10 µM, stronger effect = lower value
# [13] = inhibitors of the yeast RAM network, pilot screen, dse1pr::URA3 reporter, 5-FOA selection (AID 869;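 active means inhibition over a set limit, the all-compound mean plus 3 SD, in both replicate runs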;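 further: 0% = DMSO wells with no growth and 100% = 10 µM 1-NA-PP1 with full growth; RAM network block rescues cells from 5-FOA so hits raise OD615 growth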); settings: S. cerevisiae dse1pr::URA3 5-FOA growth, OD615, 2 d, at 10 µM, stronger effect = higher value
# [14] = H69AR cells + 2 uM doxorubicin, measured here: viability with 2 uM doxorubicin, stronger effect = lower value
# [15] = H69AR cells, compound alone cytotoxicity
# Pantothenate synthetase (Mycobacterium tuberculosis (strain ATCC 25618 / H37Rv)), sequence (P9WIL5 whole entry, looked up): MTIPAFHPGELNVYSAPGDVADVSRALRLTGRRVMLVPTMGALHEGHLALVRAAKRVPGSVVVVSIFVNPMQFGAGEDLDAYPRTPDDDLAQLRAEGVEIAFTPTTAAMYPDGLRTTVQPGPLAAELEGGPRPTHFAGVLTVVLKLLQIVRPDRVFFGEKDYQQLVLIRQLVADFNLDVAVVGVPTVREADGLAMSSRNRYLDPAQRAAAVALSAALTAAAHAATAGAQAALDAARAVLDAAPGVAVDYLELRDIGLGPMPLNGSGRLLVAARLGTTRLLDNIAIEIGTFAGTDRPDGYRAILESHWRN
Structure (SMILES),inhibition [1],viability [2],viability [3],viability [4],differential viability (reversal) ([5]; H69AR cells + 2 uM doxorubicin),"viability [5, 14]","viability [5, 15]",inhibition [6],inhibition [7],growth inhibition [8],growth inhibition [9],viability increase [10],viability [11],viability [12],inhibition [13]
CCCNS(=O)(=O)c1ccc(OCC(=O)N2CCN(Cc3ccccc3)CC2)cc1,0% (inactive),111% (inactive),86.6% (inactive),88.6% (inactive),0.375% (inactive),88.2%,88.6%,-5.07% (inactive),5.97% (inactive),,,,,,
CCCC(=O)OCC[N+](C)(C)C,0% (inactive),83% (inactive),93.4% (inactive),101% (inactive),-4.88% (inactive),106%,101%,1.04% (inactive),40.7% (active),,,,,,
c1ccc(Cn2ccnc2)cc1,0% (inactive),127% (inactive),84.4% (inactive),93.5% (inactive),-0.24% (inactive),93.7%,93.5%,0.78% (inactive),22% (inactive),,,,,,
c1ccc2c(c1)[nH]c1cnccc12,0% (inactive),100% (inactive),70.2% (inactive),83% (inactive),2.26% (inactive),80.7%,83%,-0.78% (inactive),0.5% (inactive),,,,,,
Clc1ccc(COC(Cn2ccnc2)c2ccc(Cl)cc2Cl)cc1 (centres undefined),2% (inactive),123% (inactive),73.4% (inactive),,-9.47% (inactive),48%,38.5%,,,,,,,,
O=C1c2ccccc2C(=O)N1Cc1nc2ccccc2c(=O)n1-c1ccc(Br)cn1,,,,,,,,,,-8.78% (inactive),-3.02% (inactive),0.3% (inactive),98.4% (inactive),99.3% (inactive),1.44% (inactive)
CCOC(=O)C1SC2(C(F)F)CC1(O)c1c(c(OC)c3occc3c1OC)O2 (centres undefined),0% (inactive),91% (inactive),93.3% (inactive),104% (inactive),22.9% (inactive),80.9%,104%,-4.73% (inactive),0.73% (inactive),,,,,,
Cc1cccc(C2=NCC(=O)N(CC(=O)NCc3ccco3)c3sc4c(c32)CCCC4)c1,8% (inactive),102% (inactive),,,-28.5% (inactive),84.4%,55.9%,-6.49% (inactive),4.6% (inactive),,,,,,
Cc1ccc2c(c1)[C@@H]1CN(C)CC[C@@H]1N2C(=O)Nc1cccc(C(F)(F)F)c1,9% (inactive),,,69.9% (inactive),-8.21% (inactive),78.1%,69.9%,1.45% (inactive),1.15% (inactive),,,,,,
Cc1ccc(Cn2c(C)c3cnn(CC(=O)N4CCC5(CC4)OCCO5)c(=O)c3c2C)cc1,0% (inactive),97% (inactive),98% (inactive),,-46.2% (inactive),100%,53.8%,-0.81% (inactive),-1.09% (inactive),,,,,,
CCC(C(=O)N1CCC2(CC1)OCCO2)c1ccccc1 (centres undefined),0% (inactive),,102% (inactive),93% (inactive),13.2% (inactive),79.8%,93%,-6.4% (inactive),1.43% (inactive),,,,,,
CNCCc1c[nH]c2ccccc12,0% (inactive),127% (inactive),85.9% (inactive),84.5% (inactive),-20.1% (inactive),105%,84.5%,-0.39% (inactive),12% (inactive),,,,,,
C[C@H]1CCCC(=O)CCCCCc2cc(O)cc(O)c2C(=O)O1,2% (inactive),107% (inactive),,87.3% (inactive),-23% (inactive),110%,87.3%,0.26% (inactive),-1.83% (inactive),,,,,,
